The source made the active and inactive calls. Unless noted, the rule behind the calls is not given here.
What was measured:
[1] = compound effects on lung adenocarcinoma cell viability – A549, calcein-AM fluorescence, 48 h, basal, profiling panel (AID 1162); settings: higher = more signal; note: test concentration not given here
[2] = compound effects on differentiated 3T3-L1 adipocyte viability – cell-based, 3T3-L1 adipocytes, calcein-AM fluorescence, 48 h, basal, profiling panel (AID 1163); settings: 3T3-L1 adipocytes viability, higher = more signal; note: test concentration not given here
[3] = compound effects on hepatocellular carcinoma cell viability – HepG2, calcein-AM fluorescence, 48 h, basal, profiling panel (AID 1164); settings: higher = more signal; note: test concentration not given here
[4] = compound effects on multiple myeloma cell viability – MM1S, calcein-AM fluorescence, 48 h, basal, profiling panel (AID 1165); settings: higher = more signal;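 note: viability of MM1S multiple myeloma cells under basal unstimulated conditions; test concentration not given here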
[5] = calcein-AM signal in unstimulated myeloma cells – cell-based, calcein-AM fluorescence, 48 h, PK04 Diversity Set, profiling panel (AID 1166); settings: RPMI8226 myeloma viability, higher = more signal;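 note: cells grown under basal conditions without added stimulus; test concentration not given here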
[6] = JC-1 mitochondrial signal, unstimulated HepG2 cells – cell-based, JC-1 fluorescence, 24 h, 100 nL compound, profiling panel (AID 1167); settings: HepG2 mitochondrial potential, higher = more signal; note: test concentration not given here
[7] = JC-1 mitochondrial signal, unstimulated adipocytes – cell-based, JC-1 fluorescence, 3T3-L1 adipocytes, 24 h, 100 nL compound, profiling panel (AID 1168); settings: JC-1 mitochondrial fluorescence, higher = more signal, called active from +8 up or from −8 down; note: test concentration not given here
[8] = JC-1 mitochondrial signal, unstimulated myeloma cells – cell-based, JC-1 fluorescence, RPMI8226, 24 h, 100 nL compound, profiling panel (AID 1169); settings: JC-1 mitochondrial potential fluorescence, higher = more signal; note: test concentration not given here
[9] = JC-1 mitochondrial signal, unstimulated MM1S myeloma – cell-based, JC-1 fluorescence, 24 h, 100 nL compound, profiling panel (AID 1170); settings: MM1S mitochondrial potential, higher = more signal; note: test concentration not given here
[10] = resazurin metabolic signal in A549 cells – cell-based, resazurin fluorescence, 24 h, PK04 Diversity Set, profiling panel (AID 1171); settings: A549 viability, higher = more signal, called active from +8 up or from −8 down; note: test concentration not given here
[11] = resazurin metabolic signal in HepG2 cells – cell-based, resazurin fluorescence, 24 h, PK04 Diversity Set, profiling panel (AID 1172); settings: HepG2 viability, higher = more signal; note: test concentration not given here
[12] = budding yeast growth changes without added modifier – OD600, strain BY4716, 24 h, basal condition, primary screen (AID 1173); settings: S. cerevisiae BY4716 growth, OD600, 24 h; higher = more signal, called active from +8 up or from −8 down
[13] = viability profiling in MM1S myeloma cells – cell-based, resazurin fluorescence, basal, 24 h, PK04 Diversity Set, profiling panel (AID 1174); settings: higher = more signal, called active from +8 up or from −8 down; note: test concentration not given here
[14] = biological target: Dihydroorotate dehydrogenase (quinone), mitochondrial (Plasmodium falciparum (isolate 3D7)) (UniProt Q08210); assay: inhibition of P. falciparum DHODH – biochemical, C-terminal His tag, absorbance 600 nm, primary screen (AID 1175); settings: PfDHODH enzyme, DCIP absorbance 600 nm; higher = more signal, called active from +8 up or from −8 down;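 note: recombinant parasite enzyme with a five histidine tag at its C terminus; test concentration not given here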
Chain of Dihydroorotate dehydrogenase (quinone), mitochondrial (Plasmodium falciparum (isolate 3D7)) (Q08210 whole entry, looked up): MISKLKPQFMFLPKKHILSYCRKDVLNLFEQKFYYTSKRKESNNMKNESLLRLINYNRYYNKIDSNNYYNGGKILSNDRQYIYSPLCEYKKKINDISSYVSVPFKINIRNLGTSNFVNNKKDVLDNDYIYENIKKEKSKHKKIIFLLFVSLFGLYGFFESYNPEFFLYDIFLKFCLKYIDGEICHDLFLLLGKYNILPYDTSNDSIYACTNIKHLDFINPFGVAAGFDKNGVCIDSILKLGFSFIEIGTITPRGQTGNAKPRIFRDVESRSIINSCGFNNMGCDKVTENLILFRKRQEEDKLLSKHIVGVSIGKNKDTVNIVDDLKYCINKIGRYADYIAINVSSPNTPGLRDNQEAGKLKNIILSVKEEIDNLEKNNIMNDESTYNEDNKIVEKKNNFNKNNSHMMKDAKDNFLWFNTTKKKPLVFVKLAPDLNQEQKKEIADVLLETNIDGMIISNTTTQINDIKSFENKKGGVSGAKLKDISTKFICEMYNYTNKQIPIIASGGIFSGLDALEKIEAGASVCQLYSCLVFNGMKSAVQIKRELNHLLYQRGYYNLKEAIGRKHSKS

[15] = inhibition of PAO1 biofilm formation – strain PAO1, LB-PBS medium, absorbance 600 nm, primary screen (AID 1176); note: test concentration not given here; settings: P. aeruginosa PAO1 growth/biofilm, A600, 12 h; higher = more signal
[16] = growth modulation of vineyard yeast isolate – strain RM11-1a, OD600, basal, 24 h, primary screen (AID 1177);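 note: cultures grown under basal conditions with no added stressor; test concentration not given here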; settings: S. cerevisiae RM11-1a growth, OD600, 24 h; higher = more signal, called active from +8 up or from −8 down
[17] = growth of efflux-deficient E. coli DRC39 – strain DRC39, OD650, 24 h, E. coli filamentation inducers, primary screen (AID 1178);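 note: growth measured as culture turbidity by optical density at 650 nm; test concentration not given here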; settings: E. coli DRC39 acrAB, higher = more signal, called active from +8 up or from −8 down
[18] = growth of efflux-deficient E. coli DRC39 – strain DRC39, OD650, 48 h, E. coli filamentation inducers, primary screen (AID 1179);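 note: screen aims at cell division blockers that make cells filament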; settings: E. coli DRC39 delta-acrAB growth, higher = more signal, called active from +8 up or from −8 down
[19] = viability profiling in RPMI8226 myeloma cells – cell-based, resazurin fluorescence, basal, 24 h, PK04 Diversity Set, profiling panel (AID 1180); settings: higher = more signal;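 note: RPMI8826 multiple myeloma cell line at 5000 cells per well; test concentration not given here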
[20] = biological target: E3 ubiquitin-protein ligase XIAP (Homo sapiens) (UniProt P98170); assay: small molecules binding XIAP protein – biophysical, small-molecule microarray, fluorescence 635 nm, primary screen (AID 1181); settings: higher = more signal;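 note: score merges 667 nm emission and signal to noise over triplicate slides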
Chain of E3 ubiquitin-protein ligase XIAP (Homo sapiens) (P98170 whole entry, looked up): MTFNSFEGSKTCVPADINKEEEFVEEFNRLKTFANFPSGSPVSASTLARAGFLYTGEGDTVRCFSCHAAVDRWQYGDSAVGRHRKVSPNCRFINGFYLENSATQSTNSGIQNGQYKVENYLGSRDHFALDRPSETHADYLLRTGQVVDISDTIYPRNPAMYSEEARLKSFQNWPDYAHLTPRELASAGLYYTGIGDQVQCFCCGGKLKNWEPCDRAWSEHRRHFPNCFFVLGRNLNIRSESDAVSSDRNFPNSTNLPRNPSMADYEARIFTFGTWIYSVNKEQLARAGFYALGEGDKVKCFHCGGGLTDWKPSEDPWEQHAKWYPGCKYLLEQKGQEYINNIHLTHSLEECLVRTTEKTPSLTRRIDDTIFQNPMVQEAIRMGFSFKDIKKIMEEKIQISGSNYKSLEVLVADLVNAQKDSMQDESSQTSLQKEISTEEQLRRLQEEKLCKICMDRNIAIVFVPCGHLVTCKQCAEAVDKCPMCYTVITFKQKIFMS

Compound	z-score [1]	z-score [2]	z-score [3]	z-score [4]	z-score [5]	z-score [6]	z-score [7]	z-score [8]	z-score [9]	z-score [10]	z-score [11]	z-score [12]	z-score [13]	composite z-score [14]	z-score [15]	z-score [16]	z-score [17]	z-score [18]	z-score [19]	composite z-score [20]
COCCOC(=O)N1C(=O)[C@@]2(c3cc(C#CC4(O)CCCCCC4)ccc31)[C@H](c1ccc(O)cc1)N1[C@H](c3ccccc3)[C@H](c3ccccc3)OC(=O)[C@H]1[C@@H]2C(=O)N1CCN(c2ncccn2)CC1	-0.98	0.284	0.278	-1.61	-1.16	-0.81	-0.912 (inactive)	-0.406	-0.091	0.435 (inactive)	0.0439	-0.31 (inactive)	-0.705 (inactive)	0.244 (inactive)	0.654 (inactive)	0.326 (inactive)	-0.462 (inactive)	0.0188 (inactive)	-0.528	0.0487
COC(=O)[C@@]1(Cc2ccc(OC)cc2)[C@H]2c3cc(C(=O)N4CCCC4)n(CCc4c[nH]c5ccc(OC)cc45)c3C[C@H]2CN1C(=O)c1ccccc1	-1.19	-0.791	-0.636	-1.52	-3.62	-0.205	-1.04 (inactive)	-0.819	-1.86	-2.3 (inactive)	-1.23	1.26 (inactive)	-3.31 (inactive)	-0.112 (inactive)	1.54 (inactive)	0.708 (inactive)	-0.456 (inactive)	-0.0765 (inactive)	-3.35	0.123
C#CCN(Cc1ccccc1Br)[C@H](/C=C/c1ccccc1)[C@@H](O)Cc1ccccc1	-0.892	-0.566	-1.54	-1.63	-3.89	-2.68	-0.694 (inactive)	-0.538	0.42	2.3 (inactive)	1.71	0.31 (inactive)	-0.309 (inactive)	0.342 (inactive)	-0.0825 (inactive)	1.05 (inactive)	1.84 (inactive)	1.24 (inactive)	-0.971	-0.0559
CCOC(=O)C[C@H]1[C@H](OC(=O)Cc2ccc3c(c2)OCO3)[C@@H](NC(=O)c2ccc3ccccc3n2)c2cc(OCCCO)ccc2N1C(=O)c1ccc2ccccc2n1	5.35	1.03	1.83	-1.01	0.121	2.81	0.413 (inactive)	0.362	0.981	-0.387 (inactive)	0.482	-1.22 (inactive)	-0.145 (inactive)	-0.574 (inactive)	0.325 (inactive)	-2.19 (inactive)	2.08 (inactive)	1.57 (inactive)	-0.172	-0.0773
CN1C(=O)C2C=CC(C(O)c3cccn3C)N(Nc3ccc([N+](=O)[O-])cc3[N+](=O)[O-])C2C1=O (stereo not given)	-0.49	-1.35	-0.678	-2.1	0.16	-1.58	-1.16 (inactive)	0.647	-0.0962	-1.03 (inactive)	-0.929	1.1 (inactive)	-1.76 (inactive)	-0.145 (inactive)	0.667 (inactive)	0.407 (inactive)	-0.314 (inactive)	-0.119 (inactive)	-1.34	-0.354
O=C1O[C@@H](c2ccccc2)[C@@H](c2ccccc2)N2[C@@H](c3ccc(OCCO)cc3)[C@]3(C(=O)Nc4ccc(C#CC5=CCCCC5)cc43)[C@@H](C(=O)NC[C@H](O)c3ccccc3)[C@H]12	0.152	1.49	0.348	0.0056	-2.81	-1.93	-0.106 (inactive)	-0.875	-1.24	-0.956 (inactive)	-0.661	1.49 (inactive)	-1.94 (inactive)	-0.729 (inactive)	3.14 (inactive)	2.72 (inactive)	-0.107 (inactive)	-0.245 (inactive)	-3.11	-0.118
COc1cc2c(cc1O)C(C1CC1)N(Cc1cccc(OC(F)(F)F)c1)CC2 (stereo not given)	-1.74	0.119	-3.68	-3.18	-2.99	-2.84	-0.356 (inactive)	-0.686	-2.61	-1.05 (inactive)	-0.882	-5.59 (inactive)	-3.32 (inactive)	-3.64 (inactive)	-0.0344 (inactive)	0.002 (inactive)	0.213 (inactive)	-0.0239 (inactive)	-2.84	0.0674
O=c1cccc(-c2ccc([N+](=O)[O-])cc2)o1	0.419	0.294	0.273	-0.369	-0.308	0.302	0.543 (inactive)	0.379	-1.01	-0.0447 (inactive)	0.269	-0.589 (inactive)	0.697 (inactive)	-0.371 (inactive)	0.201 (inactive)	-0.376 (inactive)	-0.0154 (inactive)	1.34 (inactive)	-0.425	0.515
O=C1C2C=CC(C(O)c3cccc(O)c3)N(Nc3ccc([N+](=O)[O-])cc3)C2C(=O)N1c1ccccc1 (stereo not given)	-0.505	-0.55	-0.0586	-0.0899	0.45	-2.01	-1.78 (inactive)	-0.217	-1.25	0.014 (inactive)	0.0585	0.661 (inactive)	-0.337 (inactive)	0.861 (inactive)	-0.0601 (inactive)	0.339 (inactive)	-0.478 (inactive)	-0.156 (inactive)	-0.55	0.0927
C=C(COC)/C(=C/C[C@H](OC(=O)c1ccncc1)c1ccc(CO)o1)c1cnc2ccccc2c1	0.349	-0.474	-0.439	-1.41	-0.366	-1.06	-0.582 (inactive)	0.178	-0.592	-0.319 (inactive)	-0.338	0.107 (inactive)	-0.117 (inactive)	-7.5 (inactive)	0.449 (inactive)	0.158 (inactive)	-0.305 (inactive)	-0.343 (inactive)	0.0987	-0.121
CCCCC(O)C1C=CC2C(=O)N(C)C(=O)C2N1N(c1ccccc1)c1ccccc1 (stereo not given)	-0.646	-1.68	0.821	-0.769	-0.938	-1.19	-1.3 (inactive)	-0.198	-0.497	-0.7 (inactive)	-0.682	0.512 (inactive)	-1.65 (inactive)	-0.226 (inactive)	1.26 (inactive)	0.46 (inactive)	-0.447 (inactive)	-0.251 (inactive)	-1.05	0.001
CCCC=C(CCC)[C@@H](NP(=O)(c1ccccc1)c1ccccc1)c1ccc(-c2ccccc2)cc1	-1.51	-0.933	-1.47	-1.67	-2.96	-4.76	0.74 (inactive)	-0.343	-2.36	0.647 (inactive)	0.127	2.21 (inactive)	-1.16 (inactive)	0.23 (inactive)	-0.511 (inactive)	1.42 (inactive)	-0.492 (inactive)	0.477 (inactive)	-1.72	0.144
O=C1CS(=O)(=O)C(c2cccc([N+](=O)[O-])c2)N1c1ccccc1 (stereo not given)	1.02	0.116	1.46	0.637	1.22	1.24	-0.662 (inactive)	-0.141	2.21	0.0249 (inactive)	0.946	-1.3 (inactive)	0.973 (inactive)	-1.21 (inactive)	0.627 (inactive)	-0.818 (inactive)	1.16 (inactive)	1.21 (inactive)	0.511	0.0055
CC(C)C(CO)N1C(=O)[C@@H]2C3C(=O)OCCC/C=C\[C@H]3OC23C=CCN(Cn2nnc4ccccc42)C(=O)[C@@H]13 (stereo not given in full)	0.225	0.0251	0.0343	1	-0.224	-0.45	-0.529 (inactive)	-0.0779	-0.165	0.173 (inactive)	0.658	-0.133 (inactive)	0.184 (inactive)	-1.09 (inactive)	0.233 (inactive)	-0.0374 (inactive)	0.246 (inactive)	0.118 (inactive)	0.37	-0.0367
C=CC[C@@]1(C(=O)NCCCOC)N=C(c2ccc(OCCCO)cc2)O[C@@H]1c1ccccc1N=[N+]=[N-]	1.42	0.0373	-0.465	-1.06	0.241	1.62	0.863 (inactive)	-0.178	-0.917	0.2 (inactive)	1.06	-0.537 (inactive)	-0.394 (inactive)	1.05 (inactive)	-0.814 (inactive)	0.464 (inactive)	0.868 (inactive)	1.43 (inactive)	-0.137	0.598
Cc1cc(C)c(C(O)C2C=CC3C(=O)N(c4ccccc4)C(=O)C3N2Nc2ccccc2F)c(C)c1 (stereo not given)	-0.472	-0.89	-0.631	-1.57	0.48	-1.84	-0.709 (inactive)	-0.15	1.01	1.61 (inactive)	0.485	2.01 (inactive)	-0.371 (inactive)	1.03 (inactive)	0.971 (inactive)	1.56 (inactive)	-0.47 (inactive)	-0.439 (inactive)	-0.527	0.127
CC(C)NC(=O)[C@@]1(C)c2ccccc2C(=O)N(Cc2ccc(OC(F)(F)F)cc2)[C@H]1c1ccc(CO)cc1	-0.692	1.08	0.0903	-0.0831	-0.676	2.05	-0.682 (inactive)	-0.547	-1.67	-0.0752 (inactive)	-1.09	0.154 (inactive)	0.796 (inactive)	-0.852 (inactive)	0.559 (inactive)	0.973 (inactive)	-0.048 (inactive)	-0.6 (inactive)	0.959	-0.217
CC(C)(C)OC(=O)CC[C@@]1(C(=O)NCC(O)CO)N=C(c2ccc(OCCCO)cc2)O[C@@H]1c1ccccc1CN=[N+]=[N-] (stereo not given in full)	1.25	0.478	-0.0162	-0.217	-0.34	0.0542	0.0122 (inactive)	-0.418	1.12	0.0255 (inactive)	0.507	-0.215 (inactive)	-0.0579 (inactive)	0.345 (inactive)	0.869 (inactive)	-0.181 (inactive)	0.642 (inactive)	-0.154 (inactive)	0.126	0.153

Source: PubChem BioAssay
